From PubChem BioAssay (NCATS)
Records with an inconclusive call do not appear. Entries that show only a call come without a potency. Calls of active or inactive are those of the source. Unless noted, the call rests on the fitted dose curve; in most records, active means well fitted curve in the direction sought with a large enough effect; inconclusive means small, poorly fitted or top-dose-only effect, or another doubt; inactive means no such curve, though single readings can be large; an effect the other way counts as inactive or inconclusive.

How the values were obtained:
[1] = target: Mitogen-activated protein kinase 10 (Mus musculus) (UniProt Q61831); experiment: JNK3 AlphaScreen Assay (AID 530; active means well fitted curve in either direction with a large enough effect, not every such curve was filed as active;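 further: kinase came from lysate of stimulated human HepG2 cells; signal reports phosphorylation of biotinylated GST-cJun 1-79 at Ser73 with 10 µM ATP; series mostly up to about 57 µM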)
Method in brief: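 Phosphorylation of biotinylated GST-cJun(1-79) at Ser73 is measured by AlphaScreen proximity luminescence. Enzyme is JNK3 in HepG2 lysates activated with interleukin-1beta and tumor necrosis factor alpha; ATP is 10 uM final.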

[2] = target: Cytochrome P450 3A4 (Homo sapiens) (UniProt P08684); experiment: qHTS Assay for Inhibitors and Substrates of Cytochrome P450 3A4 (AID 884); further: potency means the concentration at half of the fitted maximal effect; nearly all actives have a fitted effect of over 50% in size
Sequence of Cytochrome P450 3A4 (Homo sapiens) (P08684 whole entry, looked up): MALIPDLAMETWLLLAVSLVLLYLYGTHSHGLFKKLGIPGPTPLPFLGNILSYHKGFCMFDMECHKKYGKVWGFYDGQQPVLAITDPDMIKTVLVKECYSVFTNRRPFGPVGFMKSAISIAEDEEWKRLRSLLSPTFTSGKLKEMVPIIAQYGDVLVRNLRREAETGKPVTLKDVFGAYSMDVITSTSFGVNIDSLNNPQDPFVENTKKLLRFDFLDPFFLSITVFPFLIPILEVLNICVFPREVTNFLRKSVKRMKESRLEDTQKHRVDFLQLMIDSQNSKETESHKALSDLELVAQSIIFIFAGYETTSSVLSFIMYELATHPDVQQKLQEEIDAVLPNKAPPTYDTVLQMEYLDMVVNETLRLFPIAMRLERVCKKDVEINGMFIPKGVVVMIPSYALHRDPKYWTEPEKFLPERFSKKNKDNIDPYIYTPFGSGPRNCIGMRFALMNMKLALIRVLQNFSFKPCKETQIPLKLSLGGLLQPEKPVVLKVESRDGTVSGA
Method in brief: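 Luminescent readout of luciferin produced by CYP3A4 (20 nM) dealkylation of Luciferin-PPXE, 25 uM (its KM). NADPH-driven reaction ran 60 min at RT after 10 min compound preincubation; data scaled to 57 uM ketoconazole as 100% inhibition.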

[3] = target: Cytochrome P450 3A4 (Homo sapiens) (UniProt P08684); experiment: qHTS Assay for Activators of Cytochrome P450 3A4 (AID 885); further: nearly all actives have a fitted effect of over 65% in size
Method in brief: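 Human CYP3A4 dealkylates Luciferin-PPXE to luciferin, which luciferase detection converts to light. Substrate was at its KM (25uM), buffer 200mM KPO4, reaction 60 min at RT.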

Row | SMILES | outcome [1] | Potency [2] | Potency [3]
1 | Cc1nn(-c2ccccc2)nc1CNC(=O)C(C)Cc1ccccc1 (stereo not drawn) | inactive | 2.51 µM (active) | inactive
2 | COC(=O)c1ccc(C(NC(=O)OCc2ccccc2)/C(I)=C/[C@@H](C)C(=O)Nc2ccccc2)cc1 (stereo partly drawn) | inactive | – | inactive
3 | CC(=O)N1[C@H](C)C=C[C@]1(Cc1ccccc1)C(=O)NCCc1c[nH]c2ccccc12 | inactive | – | inactive
4 | COC(=O)CNC(=O)C1(C)C=CC2(CCCCC2)N1C(=O)OC (stereo not drawn) | inactive | – | inactive
5 | CC(=O)N1CC=CC1(CC(C)C)C(=O)NCC1CC1 (stereo not drawn) | inactive | – | inactive
6 | COC(=O)c1ccc(C(NC(=O)OCc2ccccc2)/C(C)=C/[C@@H](C)C(=O)Nc2ccc(OC)cc2)cc1 (stereo partly drawn) | inactive | 2.51 µM (active) | inactive
7 | CCCCCCN(C(=O)CCCCCN1C(=O)NC(C2CC2)C(C(=O)OCc2ccccc2)=C1C)C(C(=O)NCCCC)c1ccc(OCC(=O)OC)c(C(=O)OC)c1 (stereo not drawn) | inactive | 3.98 µM (active) | inactive
8 | CNC(=O)C1(C)C=CC2(CCCCC2)N1C(C)=O (stereo not drawn) | inactive | – | inactive
9 | COCCNC(=O)[C@H](C)/C=C/C(NC(=O)OCc1ccccc1)c1ccc(C(=O)OC)cc1 (stereo partly drawn) | inactive | – | inactive
10 | COC(=O)c1ccc(C(NC(=O)OCc2ccccc2)/C(C)=C/[C@@H](C)C(=O)NCCc2c[nH]c3ccc(OC)cc23)cc1 (stereo partly drawn) | inactive | 2 µM (active) | inactive
11 | CCCCNC(=O)C(c1ccc(-c2ccccc2)cc1)N(CCN1CCOCC1)C(=O)CCCCCN1C(=O)NC(c2ccc([N+](=O)[O-])cc2)C(C(=O)OCc2ccccc2)=C1C (stereo not drawn) | inactive | 2.51 µM (active) | inactive
12 | CNC(=O)[C@@]1(C)C=C[C@@H](Cc2ccccc2)N1C(=O)OC | inactive | – | inactive
13 | COCCNC(=O)C1(CC(C)C)C=CCN1C(=O)c1ccccc1 (stereo not drawn) | inactive | – | inactive
14 | COCCNC(=O)C1(CC(C)C)C=CCN1C(=O)OC (stereo not drawn) | inactive | – | inactive
15 | COC(=O)c1ccc(C(/C=C/[C@@H](C)C(=O)NCCN2CCCC2)NC(=O)OCc2ccccc2)cc1 (stereo partly drawn) | inactive | 10 µM (active) | inactive
16 | CC(=O)N1[C@H](C)C=C[C@]1(Cc1ccccc1)C(=O)O | inactive | – | inactive

Row | SMILES | outcome [1] | Potency [2] | Potency [3]
17 | CC(C)CC1(C(=O)NCc2ccccn2)C=CCN1C(=O)c1ccccc1 (stereo not drawn) | inactive | – | inactive
18 | COC(=O)N1CC=CC1(C)C(=O)NCc1ccc(C)o1 (stereo not drawn) | inactive | – | inactive
19 | COC(=O)c1ccc(C(NC(=O)OCc2ccccc2)/C(I)=C/[C@@H](C)C(=O)NCc2ccc(OC)c(O)c2)cc1 (stereo partly drawn) | inactive | 3.16 µM (active) | inactive
20 | Cc1cc(CNC(=O)C(C)Cc2ccccc2)nn1C (stereo not drawn) | inactive | – | inactive
21 | COC(=O)C1(C)C=CC2(CCCCC2)N1C(C)=O (stereo not drawn) | inactive | – | inactive
22 | CC1(C(=O)NCCN2CCOCC2)C=CCN1C(=O)c1ccccc1 (stereo not drawn) | inactive | – | inactive
23 | C[C@@H]1C=C[C@](Cc2ccccc2)(C(=O)NCCN2CCOCC2)N1C(=O)c1ccccc1 | inactive | 5.01 µM (active) | inactive
24 | COC(=O)CCCCCN1C(=O)NC(c2ccccc2)C(C(=O)OCc2ccccc2)=C1C (stereo not drawn) | inactive | – | inactive
25 | COC(=O)CNC(=O)C1(CC(C)C)C=CCN1C(=O)c1ccccc1 (stereo not drawn) | inactive | – | inactive
26 | C/C(=C\[C@@H](NP(=O)(c1ccccc1)c1ccccc1)c1ccccc1)CO[Si](c1ccccc1)(c1ccccc1)C(C)(C)C | inactive | 2 µM (active) | inactive
27 | C[C@@H]1C=C[C@](Cc2ccccc2)(C(=O)NCCCNc2ncc(C(F)(F)F)cc2Cl)N1C(=O)c1ccccc1 | inactive | – | inactive
28 | CN(C)C(=O)[C@@H]1C[C@H]1[C@@H](NC(=O)OCc1ccccc1)c1ccccc1 | inactive | 10 µM (active) | inactive
29 | CC1=C(C(=O)OCc2ccccc2)C(c2ccc(C3CCCCC3)cc2)NC(=O)N1CCCCCC(=O)O (stereo not drawn) | inactive | – | inactive
30 | CCCCCCN(C(=O)CCCCCN1C(=O)NC(c2ccc(-c3ccccc3)cc2)C(C(=O)OCc2ccccc2)=C1C)C(C)C(=O)NCCCC (stereo not drawn) | inactive | 3.16 µM (active) | inactive
31 | COCCNC(=O)[C@H](C)/C=C(\c1cccnc1)C(NC(=O)OCc1ccccc1)c1ccc(C(=O)OC)cc1 (stereo partly drawn) | inactive | – | inactive
